Screens deposited in PubChem by several laboratories.
HSV replic up = increases HSV replication in cells | HSV replication augmentation in cells, fold increase | maximum fold increase | 0.005% of 220,000 active | AID 1956; in the data active = maximum fold increase above about 1.5; inconclusive = no clear call, values can overlap the other calls; tested in PC3 cells
Ins promoter up = MIN6 insulin promoter up-regulation | MIN6 insulin promoter-GFP reporter, high-content imaging; stronger effect = higher value | z-score at 5 µM | 0.3% of 190,000 active | AID 1625;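 active = z-score above 3 at 5 µM with at least 500 cells counted in the well; inconclusive = wells under 500 cells, flagged as cytotoxic or low count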
INS promoter inh = TRM-6 insulin promoter activity inhibition; TRM-6 cells (human fetal islet line), insulin promoter-eGFP reporter, imaging; reporter expression induced with tamoxifen; inhibition, % at 2 µM; 0.9% of 130,000 active;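 active = inhibition above the mean plus 3 SD, with well images judged a real hit on visual review, cut at about 60% in these data, passing the limit was not always enough; inconclusive = inhibition over the cutoff but images rejected on review; inactive = inhibition not above the cutoff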
Efa HMGR inh = blocks class II HMG-CoA reductase of Enterococcus faecalis; AID 1066; purified E. faecalis HMGR, NADPH absorbance 340 nm kinetic; 0.41% of 190,000 active; inhibition, % at 10 µM;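 active = inhibition above a set limit, the median over all tested compounds plus 3 SD, cut at about 9.5% in these data; inconclusive = no clear call, values can overlap the other calls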;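 note: enzyme runs in reverse so mevalonate oxidation gives rising NADPH absorbance; 0% = complete reaction with DMSO and 100% = background rate lacking mevalonate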
* = called active by the depositor; i = inactive; ? = inconclusive; . = not tested or not shown. Sampled rows, rich in hits. Any-hit rate of the full collection: about 1.1%.

SMILES	HSV replic up	Ins promoter up	INS promoter inh	Efa HMGR inh
CCOc1cc(/C=C2/SC(=S)NC2=O)ccc1OC(=O)c1ccco1	4.6*	-0.17	.	-5
COc1ccc(/C=N/n2c(N)nc3ccccc32)cc1OC	i	-0.25	75*	-4
COCCNC(=S)Nc1ccc2[nH]c(=O)[nH]c2c1	i	-1.2	.	-5
CCCCN(C)CC(O)Cn1cc(/C=C/C(=O)c2cccs2)c2ccccc21 (centres undefined)	i	4.8*	-230	-6
Cc1cccc(-n2ncc3c(Nc4c(C)n(C)n(-c5ccccc5)c4=O)ncnc32)c1	i	0.42	100*	-5
CCCC(C)C(=O)Nc1ccc(S(=O)(=O)Nc2nccs2)cc1 (centres undefined)	i	0.08	-26	7
Cc1noc(C)c1S(=O)(=O)N1CCC(C(=O)NCCN2CCC(C)CC2)CC1	i	0.07	-48	11*
Cc1nnc(SCC(=O)N2CCCC2)n(N)c1=O	i	0.29	-44	10*
COc1ccc(C/C(C)=N/NC(=O)c2ccc(Cl)cc2)cc1	i	0.44	33	10*
CC(=O)C1=C(C)NC(SCC(=O)c2ccc(F)cc2)=C(C#N)C1c1ccco1 (centres undefined)	i	0.49	.	-5
Cc1nc(S(=O)(=O)Cc2ccccc2)nc2c1CCC2	i	0	43	-8
N#CC(=C=[N-])c1nc2ccccc2nc1-[n+]1cccc(NC(=O)c2cccs2)c1	i	-0.08	.	.
O=C(COC(=O)C1=COCCO1)NC1CCCCCCC1	i	-0.23	64	-3
COc1ccc(/C=N/n2c(SC)nnc(C(C)(C)C)c2=O)cc1OC	i	0.44	30	-3
COC(=O)c1ccccc1NC(=O)C1CCN(C(=O)c2cc(OC)c(OC)c(OC)c2)CC1	i	1.8	0	-6
Brc1ccc(C=Nc2ccc(Nc3ccccc3)cc2)s1	i	2	27	-6
Cc1cccc2c1NC(=O)/C2=C\C(=O)c1cccs1	i	.	67*	1
Cc1cc(NC(=S)N(Cc2ccc(Br)cc2)Cc2ccc(C(=O)O)cc2)ccc1Cl	i	3.8*	.	-1
COc1cc(NC(=O)COC(=O)CC(C)(C)C)c(C)cc1[N+](=O)[O-]	i	-0.09	-56	-1
CC1Nc2nc(N(C)C)[nH]c(=O)c2NC1C (centres undefined)	i	0.37	51	-4
Cn1c(=O)c(Oc2ccc(F)cc2)c(O)c2ccccc21	i	-0.05	64*	-4
COc1ccc(S(=O)(=O)N2CCC(C(=O)NCc3cccs3)CC2)cc1	i	-0.23	29	-6
O=C(Nc1nnc(-c2ccc3c(c2)CCCC3)o1)c1ccc(Cl)cc1Cl	i	-0.54	.	-10
Cc1nn2c(Nc3ccccc3)c3c(nc2c1-c1ccccc1)CCC3	i	-0.06	91*	1
COC(=O)c1c(NC(=O)CN2CCC3(O)CCCCC3C2c2cc(OC)ccc2OC)sc(C)c1C (centres undefined)	i	-0.23	64*	0
SMILES	HSV replic up	Ins promoter up	INS promoter inh	Efa HMGR inh
COc1ccc(CNC(=O)C(NC(C)=O)C(=O)Nc2ccc(C(C)C)cc2)cc1 (centres undefined)	i	-0.12	.	12*
Cc1nn(C)cc1C(C(=O)NC1CCCCC1)N(C(=O)c1cnccn1)c1ccc(Oc2ccccc2)cc1 (centres undefined)	i	.	0	3
CCOc1cc(/C=N\NC(=O)OC(C)(C)C)ccc1OC(=O)c1ccco1	i	0	0	19*
C[C@H](N)C(=O)OCc1ccc([N+](=O)[O-])cc1	i	0.19	.	.
O=C(c1cnccn1)N1CCc2ccccc21	i	0.59	12	0
O=C(CNC(=O)c1ccco1)N/N=C/c1c[nH]c2ccccc12	i	-0.34	26	9.7*
Cc1ccc2[nH]c(-c3ccccc3)c(CN3CCCC3)c(=O)c2c1	i	-0.48	.	-6
COc1cccc(CN2CCN(Cc3cc4ccccc4[nH]3)CC2CCO)c1 (centres undefined)	i	0.51	.	.
Cc1cc(N2CCN(c3nc(-c4ccc([N+](=O)[O-])cc4)cs3)CC2)c2ccccc2n1	i	-0.82	50	14*
O=C1NC(Cc2ccccc2)C(=O)N1CC(=O)N1CCCc2ccccc21 (centres undefined)	i	0.82	.	7
CC(=O)Nc1ccc2c(c1)OCCO2	i	-0.69	8	16*
CC1CCN(C(c2cccs2)c2nnnn2Cc2ccccc2)CC1 (centres undefined)	i	0.48	-83	-7
CSc1cccc(NC(=O)COc2cccc3ccccc23)c1	i	-0.59	73*	2
Cn1c(C(O)c2ccc3c(c2)OCO3)nc2ccccc21 (centres undefined)	i	-0.08	77*	-2
Cc1c(Nc2ncnc3c2cnn3-c2ccccc2)c(=O)n(-c2ccccc2)n1C	i	0.52	10	-2
O=C(/C=C/c1ccc2ccccc2n1)c1cc(Br)ccc1O	i	4.4*	.	.
N#Cc1ccsc1NC(=O)COc1ccc(-c2nnco2)cc1	i	0.17	65*	0
O=C(CSc1nc(O)cc(=O)[nH]1)N1c2ccccc2CCc2ccccc21	i	-0.06	.	.
COc1cc2[nH]c(=O)n(CCCCCC(=O)NCCc3c[nH]c4ccccc34)c(=O)c2cc1OC	i	.	67*	-1
O=C(Nc1ccc(N2CCN(C(=O)c3cccs3)CC2)c(Cl)c1)c1cccnc1	i	-1	.	11*
NC(=O)c1ccc(NC(=O)COC(=O)CCC(=O)c2ccc(Cl)cc2)cc1	i	-0.23	.	-3
CC(=O)Nc1ccc(S(=O)(=O)Nc2cccc(-c3ccc4nncn4n3)c2)cc1	i	-0.19	-56	11*
Cc1cccnc1NC1CCCCC1	i	0.38	79*	-2
CCN(CC)S(=O)(=O)c1ccc(C(=O)NCc2ccc3c(c2)OCO3)cc1	i	-0.68	79*	4
CC1CN(C)C(C)C/C1=N\Oc1ccc([N+](=O)[O-])cc1 (centres undefined)	i	-0.16	14	-4
SMILES	HSV replic up	Ins promoter up	INS promoter inh	Efa HMGR inh
CC(C)NC(=O)N1CCN(c2ccncc2S(=O)(=O)N2CCOCC2)CC1	i	5.8*	-18	-4
Cc1ccc(C2C3CN(C(C)C)CC=C3C(C#N)=C(N)C2(C#N)C#N)cc1 (centres undefined)	.	10*	.	-5
Nn1c(=O)[nH]c2c([nH]c3ccccc32)c1=O	i	-0.09	64	-5
O=C(Nc1c2c(nc3ccccc13)CCCC2)c1ccccc1F	i	0.4	64*	0
Cc1cc(NC(=O)CSc2nnc3c(C)cc4c(C)ccc(C)c4n23)no1	i	0.14	58	2
COc1cccc2c(=O)n(CC(=O)Nc3ccc(F)cc3)ccc12	i	0.1	.	-8
CN(C)/C=C(/C(=O)c1ccc(Cl)cc1)S(=O)(=O)c1ccc(Cl)cc1	.	.	-26	12*
CCOC(=O)c1c(NC(C)=O)sc2c(OC)c(Br)ccc12	i	0.01	-14	-2
Cc1ccc(S(=O)(=O)/C(C#N)=C/c2c(N3CCC(C(N)=O)CC3)nc3c(C)cccn3c2=O)cc1	i	1.2	22	0
O=C(c1cc([N+](=O)[O-])ccc1Cl)N1c2ccccc2Sc2ccccc21	i	-0.19	-29	-6
Cc1ccc(S(=O)(=O)N2CCC(=O)N(C(CO)Cc3ccccc3)CC2)cc1 (centres undefined)	i	0.34	-30	12*
CC(C)C(C)(C#N)NC(=O)CSc1nnc(C(F)(F)F)n1C (centres undefined)	i	3*	-11	2
